The campaign covered roughly 5,500 compounds. About 2,000 (36%) were called active. Not shown: some 18% with an inconclusive outcome. Rule as the data show it: active = normalized growth mostly below about 0.91 (no sharp cut-off); inconclusive = no clear call, values can overlap the other calls; inactive = mostly above about 0.92. The list shows a part of the results.
Assay: chemical genetic growth profiling, strain panel (AID 1159580);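 also: tested at 20 µM; growth read once vehicle control cultures reached saturation at 30 °C; 1 = growth at the plate median or of vehicle wells; lower values mean less growth of the strain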
Settings: S. cerevisiae deletion strains, growth OD
[1] = locus YDL101C, strain DUN1, active compounds read low
[2] = locus YHR030C, strain SLT2, active compounds read low

Measured: normalized growth

O=C(Oc1ccc(C2SCCS2)cc1)c1cccs1
inactive: locus YAR019C, strain CDC15, active compounds read low 1 | locus YBL105C, strain PKC1, active compounds read low 1.01 | locus YBR135W, strain CKS1, active compounds read low 0.997 | locus YBR136W, strain MEC1, active compounds read low 1.01 | locus YBR160W, strain CDC28, active compounds read low 1 | locus YDL017W, strain CDC7, active compounds read low 0.999 | locus YDL028C, strain MPS1, active compounds read low 0.993 | [1] 1.01 | locus YDL108W, strain KIN28, active compounds read low 0.996 | locus YDL132W, strain cdc53, active compounds read low 0.995 | locus YDL214C, strain PRR2, active compounds read low 0.775 | locus YDR052C, strain DBF4, active compounds read low 1.01 | locus YDR054C, strain cdc34, active compounds read low 1 | locus YDR226W, strain ADK1, active compounds read low 1 | locus YDR477W, strain SNF1, active compounds read low 0.818 | locus YER123W, strain YCK3, active compounds read low 0.812 | locus YER133W, strain GLC7, active compounds read low 0.834 | locus YFL009W, strain cdc4, active compounds read low 1 | locus YFL029C, strain CAK1, active compounds read low 1.02 | locus YFR003C, strain YPI1, active compounds read low 1.01 | locus YFR028C, strain CDC14, active compounds read low 0.988 | locus YGR040W, strain KSS1, active compounds read low 0.869 | locus YGR052W, strain FMP48, active compounds read low 0.821 | locus YGR092W, strain DBF2, active compounds read low 0.768 | locus YHR079C, strain IRE1, active compounds read low 0.678 | locus YHR082C, strain KSP1, active compounds read low 0.716 | locus YHR205W, strain SCH9, active compounds read low 0.936 | locus YIL147C, strain SLN1, active compounds read low 1 | locus YJL095W, strain BCK1, active compounds read low 0.572 | locus YJL128C, strain PBS2, active compounds read low 0.951 | locus YJL157C, strain FAR1, active compounds read low 0.716 | locus YJR016C, strain ILV3, active compounds read low 1 | locus YJR066W, strain TOR1 (second series), active compounds read low 0.884 | locus YJR066W, strain TOR1, active compounds read low 0.684 | locus YKL048C, strain ELM1, active compounds read low 0.937 | locus YKL101W, strain HSL1, active compounds read low 0.852 | locus YKL193C, strain SDS22, active compounds read low 0.997 | locus YKL203C, strain TOR2, active compounds read low 0.876 | locus YLR113W, strain HOG1, active compounds read low 0.884 | locus YLR133W, strain CKI1, active compounds read low 0.896 | locus YLR403W, strain SFP1, active compounds read low 0.763 | locus YML070W, strain DAK1, active compounds read low 0.726 | locus YMR001C, strain CDC5, active compounds read low 1.01 | locus YMR205C, strain PFK2 (second series), active compounds read low 0.805 | locus YMR277W, strain FCP1, active compounds read low 1 | locus YNL006W, strain LST8, active compounds read low 1 | locus YNL020C, strain ARK1, active compounds read low 0.829 | locus YNL161W, strain CBK1, active compounds read low 1 | locus YNL183C, strain NPR1, active compounds read low 0.81 | locus YNL207W, strain RIO2, active compounds read low 1 | locus YNL222W, strain SSU72, active compounds read low 0.999 | locus YNL307C, strain MCK1 (second series), active compounds read low 0.784 | locus YOL078W, strain AVO1, active compounds read low 0.997 | locus YOL136C, strain PFK27, active compounds read low 0.701 | locus YOR061W, strain CKA2, active compounds read low 0.737 | locus YOR119C, strain RIO1, active compounds read low 0.785 | locus YOR329C, strain SCD5, active compounds read low 1.01 | locus YPL031C, strain PHO85, active compounds read low 0.697 | locus YPL153C, strain RAD53, active compounds read low 0.777 | locus YPL204W, strain HRR25, active compounds read low 0.852 | locus YPL209C, strain IPL1, active compounds read low 1.01 | locus YPR025C, strain CCL1, active compounds read low 0.997 | locus YPR106W, strain ISR1, active compounds read low 1.01 | locus YPR111W, strain DBF20, active compounds read low 1 | strain NNK1, active compounds read low 1.03 | strain TSCII, active compounds read low 1.02
active: locus YFR019W, strain FAB1, active compounds read low 0.689 | [2] 0.667 | locus YKL067W, strain YNK1, active compounds read low 0.684 | locus YOR231W, strain MKK1, active compounds read low 0.549 | locus YPL256C, strain CLN2, active compounds read low 0.776

O=C(Oc1ccc(F)cc1)c1cccs1
inactive: locus YAL013W, strain DEP1, active compounds read low 1.01 | locus YBR229C, strain ROT2, active compounds read low 1.01 | [1] 1.03 | locus YDR150W, strain NUM1, active compounds read low 0.941 | locus YEL061C, strain CIN8, active compounds read low 1 | locus YGR078C, strain PAC10, active compounds read low 1.01 | [2] 0.987 | locus YHR087W, strain rtc3, active compounds read low 0.992 | locus YJR043C, strain POL32, active compounds read low 1.03 | locus YJR075W, strain HOC1, active compounds read low 0.986 | locus YLR039C, strain RIC1, active compounds read low 1.05 | locus YLR058C, strain SHM2 (second series), active compounds read low 0.995 | locus YLR085C, strain ARP6, active compounds read low 0.992 | locus YLR262C, strain YPT6, active compounds read low 0.967 | locus YML094W, strain GIM5, active compounds read low 0.989 | locus YMR219W, strain ESC1, active compounds read low 0.993 | locus YMR263W, strain SAP30, active compounds read low 0.966 | locus YNL153C, strain GIM3, active compounds read low 1.02 | locus YNL298W, strain CLA4 (second series), active compounds read low 1.03 | locus YNL322C, strain KRE1, active compounds read low 1 | locus YNR030W, strain Alg12, active compounds read low 1.02 | locus YPL055C, strain LGE1, active compounds read low 0.91 | locus YPL241C, strain CIN2, active compounds read low 1 | locus YPR135W, strain CTF4, active compounds read low 1.01
